Cy5 interf NS3h: Cy5 fluorescence interference, HCV helicase counter-screen; Cy5-dT15 DNA with NS3h; actives lie on both sides; signal over control mean, under 1 quenches; fluorescence interference ratio at 100 µM; 6% of 16,000 active; AID 720488;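 active means compound fluorescence over control fluorescence at most 0.8, a quencher, or at least a set upper limit, an enhancer; inactive means ratio between 0.8 and the set upper limit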
HCV NS3h FP: blocks HCV NS3 helicase binding to DNA. 1.6% of 16,000 active. AID 687043. NS3h Cy5-dT15 DNA binding, fluorescence polarization. inhibition, % at 100 µM;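 active means inhibition above the average over every tested compound plus 3 SD, cut at about 40% in these data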
Of the large screens only hits and unclear results are named; the others gave an inactive call. Compounds with a hit are over-represented: about 6.9% of the library has one in this group of screens.

Cc1ccc(N2C(=O)/C(=C/c3ccccc3C)C(=O)NC2=S)cc1	none
COc1ccc(C(=O)Nc2ccc3oc(-c4ccccc4Cl)nc3c2)cc1Br	none
O=c1oc(-c2ccccc2)nc2sc3c(c12)CCCC3	Cy5 interf NS3h 0.69
O=[N+]([O-])c1ccc(N/N=C(/c2ccccc2)c2ccncc2)c([N+](=O)[O-])c1	none
Cc1ccc(C2CC(C(F)(F)F)n3ncc(C(=O)N(Cc4ccccc4)Cc4ccccc4)c3N2)cc1 (stereo not given)	none
CCOC(=O)C1=C(C)N=c2s/c(=C/c3ccc(I)o3)c(=O)n2C1c1ccccc1OC (stereo not given)	Cy5 interf NS3h 0.727
Cc1ccccc1NC(=S)NCCOc1ccccc1Cc1ccccc1	Cy5 interf NS3h 0.6
Cc1cc(C)n(S(=O)(=O)c2ccc(I)cc2C)n1	none
COc1ccc(C(CC(=O)c2ccccc2)S(=O)(=O)c2ccc(C)cc2)cc1 (stereo not given)	Cy5 interf NS3h 0.638
O=C(NC(=S)Nc1ccc(Cl)c(-c2nc3ccccc3o2)c1)c1ccco1	Cy5 interf NS3h 1.2
CC1=C(C(=O)Nc2ccccc2)C(c2ccccc2F)NC(=S)N1 (stereo not given)	none
O=C(c1nn2c(c1Cl)NC(c1ccccc1)CC2C(F)(F)F)N1CCN(c2ccc(F)cc2)CC1 (stereo not given)	none
Cn1c(-c2nc3ccccc3n2C)nc2ccccc21	none
Cc1cc(Nc2cccc(F)c2)n2c(nc3ccccc32)c1C#N	none
O=C(NC(=S)Nc1cccc(NC(=O)c2ccco2)c1)c1ccco1	HCV NS3h FP 42
COc1cc(C(=O)NC(NC(=S)Nc2cccc(C)c2)C(Cl)(Cl)Cl)cc(OC)c1OC (stereo not given)	none
Nc1nnc(SCc2ccc([N+](=O)[O-])cc2)s1	Cy5 interf NS3h 0.72
Cc1cc(/C=C2/SC(=O)NC2=O)c(C)n1C	none
N#CSC(C#N)Cc1cccc([N+](=O)[O-])c1 (stereo not given)	none
O=C(O)CCN1C(=O)/C(=C/c2cccc(OCc3ccccc3)c2)SC1=S	none
Cc1cccc(N(CC(O)CN(Cc2ccccc2)Cc2ccccc2)S(=O)(=O)c2ccccc2)c1 (stereo not given)	Cy5 interf NS3h 0.705
O=C(O)c1cccc(N2C(=O)c3cc4ccccc4c(-c4ccccc4)c3C2=O)c1	none
CCOc1ccc2nc(SCC(=O)c3ccc(C)cc3C)sc2c1	Cy5 interf NS3h 0.76
O=C1NC(=Nc2cccnc2)S/C1=C\c1ccc(F)cc1	none
CN1C(=O)/C(=C/c2c(Cl)cccc2Cl)SC1=S	none
NC(=O)CN(c1cccc([N+](=O)[O-])c1)S(=O)(=O)c1ccccc1	none
CCOC(=O)COc1ccc2oc(C)c(C(=O)OC(C)C)c2c1	none
Cc1[nH]c2ccccc2c1/C=N\NC(=O)c1cccc([N+](=O)[O-])c1	Cy5 interf NS3h 0.632
O=[N+]([O-])c1cc(NS(=O)(=O)Cc2ccccc2)ccc1F	Cy5 interf NS3h 0.633
O=C1NN(c2ccccc2)C(=O)/C1=C/c1cc([N+](=O)[O-])c(Cl)cc1Cl	none
COc1ccc(C2C3=C(CC(C)(C)CC3=O)OC3=C2C(=O)CC(C)(C)C3)cc1Br	none
Cc1ccccc1C(=O)Nc1cccc(NC(=O)c2ccc(Cl)c([N+](=O)[O-])c2)c1	Cy5 interf NS3h 0.71
O=[N+]([O-])c1ccccc1C1N(c2ccccc2)CCN1c1ccccc1	none
CC(C)N1CCC(Nc2ccccc2)N1C=O (stereo not given)	none
COC(=O)c1ccccc1NC(=O)Nc1ccc(Cl)cc1Cl	none
COCCCNS(=O)(=O)c1ccc(F)cc1	none
COc1ccc(/C=C(\C#N)C(=O)Nc2ccc(F)cc2)c2ccccc12	none
CCC(=O)Nc1ccc(C(=O)Nc2c[nH]c(=O)[nH]c2=O)cc1	none
O=C(c1cc2n(n1)C(C(F)(F)F)CC(c1ccc(F)cc1)N2)N1CCCC1 (stereo not given)	Cy5 interf NS3h 0.75
Cc1cc(Cl)ccc1OCC(O)CN1CCCC1 (stereo not given)	none
O=C(O)CCN1C(=O)/C(=C/c2ccc(Cl)c([N+](=O)[O-])c2)SC1=S	Cy5 interf NS3h 0.7
O=C1NN(c2ccccc2)C(=O)/C1=C/c1cccn1-c1ccc([N+](=O)[O-])cc1	Cy5 interf NS3h 0.61

From PubChem BioAssay
